# Data reported in PubChem BioAssay AID504845 (National Center for Advancing Translational Sciences (NCATS), 2011).
# Several values for one entry are separate records, joined by “and”; a condition that tells them apart may be missing. Equal entries are not always repeated. Out of some 390,000 compounds screened, about 150 (0.038%) were called active. Roughly 3% stayed inconclusive and do not appear here. Calls follow the shape of the dose curve; as a rule, active = well fitted inhibition curve with a large enough effect; inconclusive = small, poorly fitted or top-dose-only effect; inactive = no such curve, though single readings can be large or run the other way. The full list was thinned out, with actives kept by preference. The source holds several records for some structures; these can differ, active in one and inactive in another.
# Biological target: Regulator of G-protein signaling 4 (Homo sapiens) (UniProt P49798)
# Experiment: Inhibitors of Regulator of G Protein Signaling (RGS) 4: qHTS; also: nearly all actives have a fitted effect of over 75% in size
# Settings: Transcreener GDP fluorescence polarization, RGS4-accelerated GTP hydrolysis; series mostly up to 114 µM; activity change, negative = inhibition: at the top concentration
# Text: G-protein-coupled receptors (GPCRs) are well-established targets for drug discovery and development. Members of the "regulator of G-protein signaling" (RGS)-protein superfamily have recently emerged as critical modulators of specific GPCR signaling pathways. […] Combining specific RGS domain inhibitors with existing GPCR agonists should potentiate cellular responses and could also increase the specificity of action of existing therapeutics. Small molecule modulators of RGS domain activity should also have clinical utility in inhibiting or potentiating the actions of endogenous GPCR agonists. In particular, the diversity of RGS proteins with highly localized and dynamically regulated distributions in the human brain makes this family of proteins attractive targets for pharmacotherapy of central nervous system (CNS) disorders such as Parkinson's disease, schizophrenia, and anxiety.
# This assay was used to screen the NIH Molecular Libraries Small Molecule Repository (MLSMR) in order to identify a small molecule that inhibits RGS4.
# NIH Chemical Genomics Center [NCGC]
# NIH Molecular Libraries Probe Centers Network [MLPCN]
# Assay Submitter (PI): David Siderovski, University of North Carolina Chapel Hill (School of Medicine)
# Two microliters of 500nM (2x working concentration) is dispensed into black medium-binding solid-bottom Kalypsys plates. Then with the Kalypsys pintool 23nl of control and compounds are transferred; the control compound is […] CCG-4986 (working concentration). After a 10 minute incubation at room temperature 2ul of antibody is added with the Kalypsys dispenser; (-)RGS4/Transcreener GDP solution in columns 3 and 4 which consisted of 10nM (2x working concentration) Alexa633, 20uM GTP, and 20 ug/ml GDP antibody and (+)RGS4/Transcreener GDP solution in columns 1,2, and 5 to 48 which consists of 900nM RGS4 (2x working concentration), 10nM Alexa633, 20 ug/ml GDP antibody. The plate is centrifuged at 1000 RPM for 15 seconds to remove any possible bubbles and then incubated for 5 minutes at ambient room temperature. An initial fluorescent polarization read (620 nm/688 nm) is performed on the Envision before the plate is incubated for 90 minutes at 30 deg C at a relative humidity of 80%. The plate is once more centrifuged at 1000 RPM for 15 seconds and another Envision fluorescent polarization (620 nm/688 nm) read is carried out.
# % is scaled to controls: 0 for no effect and ±100 for the full control effect; potency is read from the fitted curve at half-maximal effect.
# Chain of Regulator of G-protein signaling 4 (Homo sapiens) (P49798 whole entry, looked up): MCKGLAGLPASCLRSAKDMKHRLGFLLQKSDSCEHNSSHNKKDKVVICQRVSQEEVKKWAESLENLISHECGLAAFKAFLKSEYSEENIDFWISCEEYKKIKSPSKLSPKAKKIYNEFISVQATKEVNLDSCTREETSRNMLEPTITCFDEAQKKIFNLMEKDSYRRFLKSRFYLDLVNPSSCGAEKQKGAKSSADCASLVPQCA
SMILES,"activity change, negative = inhibition",Potency
Cn1c(=O)c2c(n3c4ccccc4nc13)NC(=O)CC2c1cccc(Cl)c1 (stereo unspecified),-17.3% (inactive),
CC(C)S(=O)(=O)c1oc(-c2ccc(F)cc2)nc1S(=O)(=O)c1ccc(F)cc1,-17.3% (inactive),
COc1ccc(CN(Cc2ccccc2)C(=O)c2ccc(O)cc2)cc1COc1ccc(NC(C)=O)cc1,17.2% (inactive),
CC1CCCN(S(=O)(=O)c2ccc3[nH]c(=O)cc(C(=O)NCCc4ccc(Cl)cc4)c3c2)C1 (stereo unspecified),-8.74% (inactive),
C=CC1(C)CC(=O)C2(O)C(C)(O1)C(OC(C)=O)C(O)C1C(C)(C)CCC(O)C12C (stereo unspecified),-6.89% [at 56.9 µM] (inactive),
COc1ccc(OC)c(NC(=O)C2CCCN(S(=O)(=O)c3ccc4c(c3)CCCC(=O)N4)C2)c1 (stereo unspecified),-0.356% (inactive),
COC(=O)CCc1ccccc1S(=O)(=O)N(CCC(=O)OC)Cc1ccccc1,-18.2% (inactive),
COc1ccc(-c2ccc(C3C4C=CCCC4(C)C(=O)N3Cc3ccccc3)c(F)c2)cc1OC (stereo unspecified),-8.45% (inactive),
O=C(Nc1ccccc1)N[C@H]1C[C@H](C(=O)O)Nc2cc(Cl)cc(Cl)c21,"-585% [at 56.9 µM, above what the read-out allows, likely interference] (inactive)",
CCc1ccc(NC(=O)CSc2nc3c([nH]c4ccccc43)c(=O)n2-c2cccc(OC)c2)cc1,0.52% (inactive),
CCc1cc2c(cc3c(=O)n(CC(=O)N4CCN(c5cc(Cl)ccc5C)CC4)nc(CC)n32)s1,10.4% (inactive),
Cc1c(C(=O)NCc2ccccc2Br)oc2ccc3c(c12)C(=O)CC(C)(C)O3,7.56% (inactive),
COc1ccc(CCCOC(Cn2ccnc2)c2ccc(OC)cc2)cc1 (stereo unspecified),360% [at 56.9 µM] (inactive),
CCCN1CCN(CCCNC(=O)c2ccc3nc(Cc4ccccc4)oc3c2)CC1,18.4% (inactive),
COc1ccccc1-c1nnc(SCC(N)=O)o1,11.9% (inactive),
CCC(=O)N1CCc2cc(Br)cc(S(=O)(=O)CCC(=O)NCCc3ccc(OC)c(OC)c3)c21,-31.3% (inactive),
Cc1ccc(-c2onc(C)c2C)cc1S(=O)(=O)Nc1ccccn1,-2.85% (inactive),
COc1ccc(CNC(=O)c2cc3c(=O)[nH]c4ccccc4c3s2)cc1,-9.46% (inactive),
Cc1ccc(/C(=C/CN2CCCC2)c2ccccn2)cc1,7.32% [at 56.9 µM] (inactive),
OCCNc1ncnc2oc(-c3ccco3)c(-c3ccco3)c12,-28.3% (inactive),
COC(=O)c1cccc(Cn2nnc3sc4c(c3c2=O)CCC(C(C)(C)C)C4)c1 (stereo unspecified),-10.7% (inactive),
Cc1ccc(NC(=O)CCCn2c(=O)c3cccn3c3ccccc32)cc1Cl,7.61% (inactive),
COc1ccc(C)cc1NC(=O)CCc1c(C)nn(-c2ccc(N3CCOCC3)nn2)c1C,-16% (inactive),
COC(=O)c1cc2occc2n1Cc1nc(-c2ccc(C)cc2)oc1C,12.1% (inactive),

SMILES,"activity change, negative = inhibition",Potency
CC(C)Sc1oc(-c2cccs2)nc1S(=O)(=O)c1ccc(Cl)cc1,-16.4% (inactive),
NC(=O)CSc1nc2c(oc3ccccc32)c(=O)n1Cc1ccccc1,-46.5% (inactive),
COc1cc(OC)cc(C(=O)Nc2c(C(=O)Nc3ccc(F)cc3)oc3ccccc23)c1,8% (inactive),
Cc1ccc(Nc2ccc3cc(S(=O)(=O)N4CCCCC4)ccc3n2)cc1F,-14.4% (inactive),
CCc1ccccc1NC(=O)N1CCC2(CC1)Oc1ccccc1C(=O)N2Cc1ccccc1F,13.5% (inactive),
Cc1ccc(Cn2c(C)c3cnn(CC(=O)NCc4ccccc4)c(=O)c3c2C)cc1,-1.73% (inactive),
CC[C@@H]1Cc2cc(O)ccc2C2=C1c1ccc(O)cc1C[C@H]2CC,,inactive and 23.8 µM (active)
CCN(CC)c1nc(C#N)nc(OC)n1,23.2% (inactive),
C/C=C1\C2C=C(C)CC1(N)c1ccc(=O)[nH]c1C2 (stereo unspecified),320% [at 56.9 µM] (inactive),
O=C(CSc1nccn1-c1ccc(F)cc1)Nc1cccc2ccccc12,-5.41% (inactive),
O=C1C[C@@H](c2ccc3ccccc3c2)N1S(=O)(=O)c1ccccc1[N+](=O)[O-],3.68% (inactive),
COc1ccc(-n2c(SCC(N)=O)nc3c(oc4ccccc43)c2=O)cc1,-18.4% (inactive),
Cc1ccc(CCNC(=O)C2CCN(c3nnc(-n4cccc4CNc4ccc(C)cc4)s3)CC2)cc1,29.4% (inactive),
CCC1=Nc2cc(C(=O)NCC(C)c3ccccc3)ccc2Sc2ccc(C)cc21 (stereo unspecified),-7.58% (inactive),
CC(C)(C)c1ccc(C(=O)N2CCC(c3nc(-c4ccc(S(=O)(=O)N5CCCC5)cc4)no3)CC2)cc1,7.58% (inactive),
Cc1ccc2ccc3c(c2n1)NS(=O)(=O)c1ccccc1-3,-16.3% (inactive),
Cc1ccc2oc3c(c(=O)c2c1)C(c1ccc(O)cc1)N(Cc1ccc2c(c1)OCO2)C3=O (stereo unspecified),-8.31% (inactive),
Nc1ncnc2c1ncn2C1CC(O)C(CO)O1 (stereo unspecified),-180% [at 56.9 µM] (inactive),
Cc1cc(C)cc(NC(=O)c2cnc3sc(N4CCCC4)nn3c2=O)c1,-12.1% (inactive),
CCn1c2ccccc2c2cc(NC(=O)COc3ccc(C)cc3C)ccc21,19.8% (inactive),
CCc1cc2c(cc3c(=O)n(CC(=O)NCc4cccc(Cl)c4)nc(CC)n32)s1,19.3% (inactive),
Cc1ccc(F)cc1S(=O)(=O)N1CCC(c2nc3ccccc3s2)CC1,-18.9% (inactive),
CC1CC2C3CCC4=CC(=O)C=C[C@]4(C)[C@@]3(F)[C@@H](O)C[C@]2(C)[C@@]1(O)C(=O)CO (stereo partly specified),13.2% [at 56.9 µM] (inactive),
CCOC(=O)c1c(C)[nH]c(CCC(=O)NCCCN2CCN(c3cccc(Cl)c3)CC2)c1C,-21.8% (inactive),

SMILES,"activity change, negative = inhibition",Potency
O=C(Nc1c(C(=O)N2CCN(c3ccc(F)cc3)CC2)oc2ccccc12)c1ccco1,12.6% (inactive),
CCCSc1ncc(Cl)c(C(=O)Nc2sc3c(c2C(=O)NCCOC)CCCC3)n1,20.4% (inactive),
O=C(Nc1ccc2c(c1)OCO2)c1cc(-c2cccc(Cl)c2)on1,5% (inactive),
Cc1ccc(C)c(N2CCN(C(=O)Cn3nc(C)c4sc5ccccc5c4c3=O)CC2)c1,-5.5% (inactive),
Cc1nn(C(C)C(=O)Nc2ccc(C(C)C)cc2)c(=O)c2c1sc1ccccc12 (stereo unspecified),-6.31% (inactive),
COc1ccc(-c2cccc(NS(=O)(=O)c3cc(C)c(OC)c(C)c3C)c2)nn1,-39.8% (inactive),
OC[C@@H]1O[C@H](n2cnc3c(SCc4ccccc4)ncnc32)[C@H](O)[C@H]1O,-4.78% (inactive),
Oc1cc2c(cc1O)CN(C(=S)NCCc1ccc(Cl)cc1)CCC2,,inactive and 16.8 µM (active)
COc1cccc(CN2CCc3nc(SCC(=O)Nc4ccccc4)[nH]c(=O)c3C2)c1,33.7% (inactive),
CC(C)NC(=O)C1CCC(Cn2c(=O)c3sccc3n(Cc3ccc(F)cc3)c2=O)CC1 (stereo unspecified),11.4% (inactive),
Cc1cccc(C(=O)NCCc2nc3ccccc3n2Cc2ccccc2Cl)c1,-14.7% (inactive),
O=C(O)c1ccc2c(c1)N(Cc1ccc(F)cc1)C(=O)c1ccccc1S2=O (stereo unspecified),11.3% (inactive),
O=S(=O)(c1ccc2nc(N3CCN(c4cccc(Cl)c4)CC3)ccc2c1)N1CCCCC1,-18.5% (inactive),
CCCNC(=O)C(CC)n1nc(CC)n2c(cc3oc(C)cc32)c1=O (stereo unspecified),30% (inactive),
COc1ccc(Cn2c(=O)[nH]c3cc(C(=O)N4CCN(C(=O)c5ccco5)CC4)ccc3c2=O)cc1,-26% (inactive),
Cc1cc2c(cc3c(SCc4cccc(Cl)c4)nnc(C)n32)o1,4.36% (inactive),
CCOc1ccc(NC(=O)CC2C(=O)N(c3cccc(OC)c3)C(=O)N2C2CCCCC2)cc1 (stereo unspecified),33.4% (inactive),
Cc1ccc(C)n1-c1nnc(N2CCC(C(=O)NCc3ccccc3Cl)CC2)s1,0.173% (inactive),
CSc1ccc(CCNC(=O)c2cc(C)nc3c2c(C)nn3-c2cccc(F)c2)cc1,-41% (inactive),
Oc1ccc(Cl)cc1C1C=C(c2ccc3c(c2)OCO3)NC(c2ccc(F)c(Br)c2)N1 (stereo unspecified),-52.5% (inactive),
Cc1ccc(SCC(=O)Nc2ccc3oc(-c4ccccc4C)nc3c2)cc1,-0.0912% (inactive),
Cn1c(=O)c2c(nc(SCC(=O)Nc3ccc(F)cc3)n2Cc2ccccc2)n(C)c1=O,-15.8% (inactive),
COc1ccccc1N1CCN(C[C@@H]2CN3C(=O)N(C)c4ccccc4C3=N2)CC1,"-600% [at 56.9 µM, above what the read-out allows, likely interference] (inactive)",
COc1ccc(Cc2nc3ccc(C(=O)NCc4ccccc4C)cc3o2)cc1,1.01% (inactive),

SMILES,"activity change, negative = inhibition",Potency
Cc1ccc(-c2nn(CC(C)(C)C)c3ncnc(N)c23)cc1,117% [at 56.9 µM] (inactive),
C=C1CCN(C(CC(C)C)C(=O)NCc2cc(OC)c(OC)c(OC)c2)S(=O)(=O)c2ccccc21 (stereo unspecified),-6.11% (inactive),
O=S(=O)(Nc1cccc2cccnc12)c1cccc2cccnc12,9.93% (inactive),
CCOc1ccc(Nc2c(S(=O)(=O)c3ccccc3)cnc3ccccc23)cc1,21.6% (inactive),
CCN(C(=O)Cn1c(=O)nc(-c2ccccc2)c2cc(Cl)ccc21)c1cccc(C)c1,-11.5% (inactive),
O=C(NCCc1ccc(Cl)cc1)C1CCCN1C(=O)NCc1ccccc1 (stereo unspecified),0.986% (inactive),
COC(=O)c1ccc(C2C(C(=O)Nc3ccccc3)=C(C)Nc3nc4ccccc4n32)cc1 (stereo unspecified),12.3% (inactive),
COCCNS(=O)(=O)c1cc(-c2nn3c(C)nnc3c3ccccc23)ccc1C,-16.3% (inactive),
Cc1cc2oc(C(=O)N(Cc3ccc(Cl)cc3)Cc3ccco3)c(C)c2cc1Cl,30% (inactive),
COc1ccc(CC(=O)NCCc2sc3nc(-c4ccc(OC)cc4)nn3c2C)cc1,23.7% (inactive),
CCN(CC)/[N+]([O-])=N/Oc1cc(O/[N+]([O-])=N/N2CCCC2CO)c([N+](=O)[O-])cc1[N+](=O)[O-] (stereo unspecified),-53.1% (inactive),
CCCN1CCC(=O)N(C(CSc2ccc(OC)cc2)Cc2ccccc2)CC1 (stereo unspecified),-16.1% (inactive),
S=C(Nc1ccc(Cl)cc1Cl)N1CCCC1,17.2% (inactive),
COc1ccc(C2CC(O)(c3ccccc3)Oc3cc(C)cc(C)c32)cc1 (stereo unspecified),-13.5% (inactive),
CCOC(=O)c1cccc(NC(=O)C(Cc2ccccc2)NS(=O)(=O)c2cccc3nsnc23)c1 (stereo unspecified),-4.55% (inactive),
O=C(c1cccc(Br)c1)N1CCN(Cc2cc(=O)n3nc(-c4ccccc4)sc3n2)CC1,3.64% (inactive),
Cc1ccc(SCC(CC(C)C)N2CCN(CCc3ccccc3)CCC2=O)cc1 (stereo unspecified),22% (inactive),
Cc1ccc(NC(=O)c2cccc(N(C)C)c2)cc1NC(=O)c1ccc(O)cc1,,inactive
COc1cc(CN(CC2CCCO2)C(=O)c2ccccc2F)cc(OC)c1OC (stereo unspecified),-2.76% (inactive),
CC(C)c1ccc2oc(-c3cc(NC(=O)c4cccs4)ccc3Cl)nc2c1,-15% (inactive),
Cc1ccc2nc(/C(C#N)=C/c3ccc(-c4ccc(C(=O)OC(C)C)cc4)o3)[nH]c2c1,2.62% (inactive),
COc1ccc(C2Nc3ccc(NC(=O)COC(C)=O)cc3C(=O)N2Cc2ccccc2)cc1COc1ccc(NC(C)=O)cc1 (stereo unspecified),0.54% (inactive),
Cc1ccc(Cl)cc1N1CCN(S(=O)(=O)c2cc3[nH]c(=O)c(=O)[nH]c3cc2C)CC1,-20% (inactive),
O=C(Cn1nc(Cc2cccnc2)c2ccccc2c1=O)N1CCN(c2ccccc2F)CC1,15% (inactive),
